Bioassay records deposited in PubChem by National Center for Advancing Translational Sciences (NCATS).
SW480 rereplic = inducers of DNA re-replication in SW480 colon cancer cells | SW480 DNA re-replication, Hoechst DNA content imaging, 48 h | Potency, µM (titrated, usually from 46.1 µM), for inactives: top-dose re-replication activation, most hits filed as activators | AID 624297 | actives 1.8% (n = 340,000); also: potency is read from the fitted curve at half-maximal effect; % of control where 0% means no effect; nearly all actives have a fitted effect of over 55% in size
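First, 250 cells per well were seeded. Next, compound or vehicle (23 nL) was pinned in, plates sat 48 hr at 37 C. Finally Hoechst was added for 40 min before fluorescence scanning.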
Giardia killer = Giardia lamblia killing | Giardia lamblia trophozoite viability | activity change, % at 7.66 µM, hits read low | actives 0.15% (n = 340,000) | AID 540267; in the data active = activity change below about -80%; inconclusive = between about -30% and that limit;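 also: parasites exposed to compound for two days anaerobically before the ATP read; % is scaled to controls: 0 for no effect and ±100 for the full control effect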
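Media and compound were dispensed first, then trophozoites at 100 cells/well; plates sat 48 hrs at 37 deg C without oxygen before ATP luminescence reagent was added and read after 15-30 min at room temperature.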
BCR signal inh = inhibitors of chronic active B-cell receptor signaling; ABC-DLBCL IkBa-CBG/CBR reporter, luminescence ratio, 4 h; Potency, µM (highest dose often 46.1 µM), inactives show at the highest dose activity change, negative = inhibition, usual class: inhibitors; actives 0.05% (n = 340,000); AID 493014; active = well fitted inhibition curve with a large enough effect in the signal ratio, with a control signal flat, not every such curve was filed as active; inconclusive = small, poorly fitted or top-dose-only effect, or effect the other way, or a change in a side signal; the % refers to the signal ratio;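 also: potency is read from the fitted curve at half-maximal effect; plate controls were basal doxycycline-induced cells for no effect and cells given 10 µM MG132 for full effect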
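TMD8 ABC-DLBCL cells carrying doxycycline-inducible green luciferase fused to IkappaBalpha plus unfused red luciferase were exposed to compounds (up to 46 uM) for 4 hrs at 37C. Activity came from the overlap-corrected green/red luminescence ratio.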
RORg inh = inhibitors of mouse ROR gamma transcriptional activity | P51450 | Drosophila S2 Gal4-RORgamma UAS-luciferase reporter, 20 h | Potency, µM (doses to about 53.6 µM), for inactives: at the top dose activity change, negative = inhibition, actives largely listed as inhibitors | actives 5.4% (n = 310,000) | AID 2551; also: potency is read from the fitted curve at half-maximal effect; % is scaled to controls: 0 for no effect and ±100 for the full control effect; nearly all actives have a fitted effect of over 60% in size
Target sequence (P51450 whole entry, looked up, the tested form may be a part): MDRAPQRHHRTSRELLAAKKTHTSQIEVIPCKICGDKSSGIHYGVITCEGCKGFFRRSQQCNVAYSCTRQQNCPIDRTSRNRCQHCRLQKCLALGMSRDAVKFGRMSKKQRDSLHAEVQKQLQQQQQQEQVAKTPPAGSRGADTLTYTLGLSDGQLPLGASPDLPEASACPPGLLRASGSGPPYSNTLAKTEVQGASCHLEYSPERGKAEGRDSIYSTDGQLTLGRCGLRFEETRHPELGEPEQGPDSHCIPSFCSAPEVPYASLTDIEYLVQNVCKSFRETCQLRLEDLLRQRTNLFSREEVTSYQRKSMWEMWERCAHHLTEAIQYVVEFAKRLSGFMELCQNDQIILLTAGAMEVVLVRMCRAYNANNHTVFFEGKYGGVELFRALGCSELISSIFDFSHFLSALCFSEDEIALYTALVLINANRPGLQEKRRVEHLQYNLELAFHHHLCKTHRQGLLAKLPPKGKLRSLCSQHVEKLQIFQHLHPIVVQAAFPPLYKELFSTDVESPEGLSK
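Using a luciferase readout, inhibitors were identified by reduced reporter activity in Drosophila cells coexpressing a copper-inducible Gal4–ROR gamma fusion and UAS-driven Photinus luciferase, incubated 20 hr after 700 uM copper sulfate.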
VP16 counter = inhibits Gal4-VP16 luciferase reporter, ROR gamma counter-screen; actives 3.5% (n = 310,000); Potency, µM (series often up to 53.6 µM), inactives show at the highest dose activity, negative = inhibition, hits mostly inhibitors; Drosophila S2 Gal4-VP16 UAS-luciferase, luminescence, 20 h;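 also: Gal4-VP16 expression switched on by copper sulfate through the metallothionein promoter; potency is read from the fitted curve at half-maximal effect; % is scaled to controls: 0 for no effect and ±100 for the full control effect; nearly all actives have a fitted effect of over 50% in size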
MCF10A rereplic = induces DNA re-replication in MCF 10a normal breast cells. MCF 10A DNA re-replication, Hoechst nuclear intensity, 48 h. Potency, µM (doses to about 46.1 µM), inactives show top-dose activity, positive = re-replication, hits mostly activators. actives 2.9% (n = 350,000). AID 624296; also: potency is read from the fitted curve at half-maximal effect; % of control where 0% means no effect; nearly all actives have a fitted effect of over 50% in size
* marks the source's active call; other numbers are inactive results; u = inconclusive; x = not tested or not shown. An excerpt weighted towards active compounds, which were near 8.3% of everything screened. Unless noted, calls follow the shape of the dose curve; as a rule, active = well fitted curve in the direction sought with a large enough effect; inconclusive = small, poorly fitted or top-dose-only effect, or another doubt; inactive = no such curve, though single readings can be large; an effect the other way counts as inactive or inconclusive.

SMILES	SW480 rereplic	Giardia killer	BCR signal inh	RORg inh	VP16 counter	MCF10A rereplic
O=C1N/C(=N/NC(=O)c2cccc3ccccc23)S/C1=C\c1ccccc1OCc1ccccc1	5%	4	u	0.63µM*	u	23µM*
O=C(CCSc1nnc(-c2ccccc2)o1)N1CCOCC1	-2%	-3	5%	-19%	-26%	11%
Cc1c(Cl)cccc1NC(=S)N(CCN(C)C)C(C)c1ccccn1 (centres undefined)	5%	15	-2%	13µM*	u	0%
Cc1nn(CC(=O)NCc2ccc(-n3cccn3)cc2)c(C)c1[N+](=O)[O-]	0.52µM*	1	2%	-3%	-2%	0%
COC(=O)c1ccccc1S(=O)(=O)NNC(=O)C12CC3CC(CC(C3)C1)C2	-29%	-13	0%	x	x	3%
COc1cccc(C(=O)N2N=C(c3cccc(OC)c3)CC2(O)C(F)(F)F)c1 (centres undefined)	u	1	u	11µM*	-18%	30%
CC(Oc1ccc(Cl)cc1)C(=O)NCCN1C(=O)S/C(=C\c2cccnc2)C1=O (centres undefined)	1%	-6	u	-25%	u	6%
OCCNc1nc(-c2ccccc2)c2cc(Br)ccc2n1	u	9	13%	u	7%	u
CSc1nc(Sc2ccccc2Cl)c2ccccc2n1	u	1	u	u	5%	23µM*
COc1ccc(-c2nc(C(N)=O)c3[nH]c(=O)n(-c4cccc(Cl)c4)c3n2)cc1OC	-58%	8	u	u	u	u
COc1ccc(NC(=O)c2ccccc2OCc2c(C)noc2C)cc1OC	0%	-19	u	-27%	0%	-1%
COc1ccccc1P(=O)(Cc1ccccc1[N+](=O)[O-])c1ccccc1 (centres undefined)	19%	6	0%	11%	1%	9%
CN1/C(=C/C=N/n2cnnc2)C(C)(C)c2ccccc21	-1%	1	u	23%	18µM*	-6%
OCCC1CN(Cc2nc3ccccc3s2)CCN1C1CCCC1 (centres undefined)	1%	-17	u	-10%	10%	-2%
O=C(CSCc1cc(=O)[nH][nH]1)Nc1ccc(F)cc1	2%	-4	-15%	-1%	7%	2%
Cc1ccc2nc(-c3cccc(NC(=O)c4ccc5c(c4)OCCO5)c3)oc2c1	-2%	4	9%	u	-4%	18µM*
CS(=O)c1nc(-c2ccc(Br)cc2)cc(-c2ccccc2)c1C#N (centres undefined)	2%	0	u	7.9µM*	14µM*	16%
Cc1cccc(NC(=S)NNC(=O)c2csc(C)c2)c1	1%	0	u	5µM*	u	-3%
OCCN1CCN(C(c2cccs2)c2ccc3cccnc3c2O)CC1 (centres undefined)	x	x	-21%	11µM*	11µM*	x
Cc1occc1C(=O)N/N=C/C1=C(N2CCOCC2)C(=C\c2ccc(Cl)cc2)/CC1	u	9	-1%	-114%	u	18µM*
CC(=O)c1c(-c2ccccc2)[nH]c2ccccc12	u	-1	u	u	2%	16µM*
COc1cccc(CN(C)C(=O)CCN=C2NS(=O)(=O)c3ccccc32)c1	-8%	u	0%	x	x	13%
Cc1[nH]c2ccccc2c1/C=C/c1nc2ccccc2c(=O)n1CCO	u	-20	u	u	-12%	u
CCCCc1n[nH]c2c1/C(=N/OCC)CC(C)(C)C2	-21%	13	-1%	12%	-13%	1%
CCC(C)(C)NC(=O)C(c1ccc(C)cc1)N(CC1CCCO1)C(=O)c1csnn1 (centres undefined)	-4%	-10	3%	0%	-3%	0%
